Source: PubChem (several laboratories)
Sampled rows, rich in hits. Any-hit rate of the full collection: about 1.8%.
CendR NRP1 mod = alters CendR peptide binding to human NRP-1; O14786; FAM-RPARPAR peptide binding to NRP-1, fluorescence polarization; inhibition, % at 25 µM; actives 0.85% (n = 360,000);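 active means inhibition or corrected inhibition above about 18%, plus a signal ratio from 0.5 to 1.5, limit read from the data, passing the limit was not always enough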
VLA-4 inh = inhibition in a human VLA-4 binding assay; inhibition, % (about 7 µM as worked out from the volumes in the protocol); P13612; VLA-4 expressing cells, ligand binding flow cytometry; AID 2557; actives 0.2% (n = 330,000); in the data active means inhibition above about 50%
MIN6 prolif = inducers of beta-cell replication in MIN6 cells | MIN6 cells proliferation, ATPlite luminescence, 48 h; cells starved in 0.2% serum; 100% = growth in 10% serum | proliferation, % at 10 µM | actives 0.29% (n = 330,000) | AID 2380;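 active means compounds whose signal lies at least 3.5 SD above the mean of all wells on their plate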;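 further: 0% = DMSO-treated cells in low-serum medium and 100% = 10% serum control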
A3G deaminase = inhibitors of human APOBEC3G DNA deaminase | Q9HC16 | recombinant A3G, ssDNA deamination FAM/TAMRA fluorescence | inhibition, % at 20 µM | actives 0.28% (n = 330,000) | AID 493012;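 active means inhibition of at least 40% at 20 µM, with no more than 30% in the related APOBEC3A deaminase screen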;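 further: plate controls were DMSO wells with A3G for no effect and wells lacking A3G enzyme for full effect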
Target sequence (Q9HC16 whole entry, looked up): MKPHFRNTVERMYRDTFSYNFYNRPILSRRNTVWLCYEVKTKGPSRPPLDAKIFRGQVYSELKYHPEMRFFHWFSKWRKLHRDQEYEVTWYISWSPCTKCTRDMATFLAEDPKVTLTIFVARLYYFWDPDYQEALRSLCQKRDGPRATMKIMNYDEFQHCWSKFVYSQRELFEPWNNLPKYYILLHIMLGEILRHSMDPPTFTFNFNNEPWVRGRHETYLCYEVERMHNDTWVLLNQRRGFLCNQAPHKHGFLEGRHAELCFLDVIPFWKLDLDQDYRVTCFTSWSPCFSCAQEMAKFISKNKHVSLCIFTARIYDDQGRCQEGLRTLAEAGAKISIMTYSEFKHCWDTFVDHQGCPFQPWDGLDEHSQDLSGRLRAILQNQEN
APOBEC3A inh = blocks human APOBEC3A ssDNA deamination; P31941; recombinant A3A, FAM/TAMRA ssDNA deamination fluorescence; inhibition, % at 20 µM; actives 0.41% (n = 330,000);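 active means at least 40% inhibition at 20 µM here, with at most 30% in a related deaminase screen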;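 further: plate controls were A3A with DMSO for no effect and wells lacking A3A enzyme for full effect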
Target sequence (P31941 whole entry, looked up): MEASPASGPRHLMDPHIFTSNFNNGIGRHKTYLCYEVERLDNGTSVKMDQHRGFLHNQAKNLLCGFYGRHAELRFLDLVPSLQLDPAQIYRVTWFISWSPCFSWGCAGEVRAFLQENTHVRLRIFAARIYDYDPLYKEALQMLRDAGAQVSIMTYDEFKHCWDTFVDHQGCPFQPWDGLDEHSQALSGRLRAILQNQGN
VLA-4 allo CP = human VLA-4 allosteric modulation in cherry picked compounds; inhibition, % at 6.7 µM; actives 2% (n = 1,300); shares compounds with VLA-4 inh; U937 cells, HUTS-21 LIBS mAb binding, flow cytometry; LDV ligand present at threefold Kd; in the data active means inhibition above about 40%;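 further: 0% = ligand without compound and 100% = no ligand background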
* hit, by the source's call; . = no result shown.

SMILES	CendR NRP1 mod	VLA-4 inh	MIN6 prolif	A3G deaminase	APOBEC3A inh	VLA-4 allo CP
Cc1cc(C)n(CCc2nc(-c3cc4ccccc4o3)cs2)n1	-5.5	-4.2	-3.6	-2.4	-3.1	.
COc1ccc2cc1Oc1ccc(cc1)CC1c3c(cc(OC)c4c3Oc3cc5c(cc3O4)CCNC5C2)CCN1C (centres undefined)	3.4	52.4*	-5.9	-7.1	1.1	14.3
COc1cc2c(cc1OC)C(COc1ccc(F)cc1)N(C(C)=O)CC2 (centres undefined)	-1.9	5.3	-0.8	-2.9	-1.7	.
Cc1cccc(C)c1NC(=O)Cn1cc(C=O)c2ccccc21	1.4	4.8	-1.6	-8.4	-7.7	8.1
COc1cc2c(cc1OC)C(c1ccc(OC)c(OC)c1OC)CC(=O)N2 (centres undefined)	-3.6	0.3	-1.9	-8.3	-5.6	0.7
N#Cc1ccc(C(=O)Nc2cc(C3CC3)nn2-c2ccccc2)cc1	5.4	.	-0.1	-4.8	-4.9	.
C=CCn1c(-c2ccc(OC)c(OC)c2)n[nH]c1=S	6.2	-0.1	-1.8	15.7	4.3	.
COc1ccc(NC(=O)c2ccccc2NC(=O)COc2ccccc2)cc1	-14.5	24.8	-2.7	-3.9	-3.1	.
COc1cccc(-c2sc3ccccc3c2-c2ccc(OCCN3CCCC3)cc2)c1	16.8	63.8*	-6.0	-6.9	-2.9	38.1
CC(C)(C)c1ccc(C(=O)Nc2cccc(-n3cnnn3)c2)cc1	-24.4	-0.8	-5.0	-3.7	-0.3	.
CCOc1ccc(C(=O)NCC(=O)Nc2ncccc2C)cc1OCC	-1.2	-2.5	0.8	24.2	1.8	.
O=C(Nc1ccccc1F)c1cc(S(=O)(=O)N2CCOCC2)ccc1N1CCOCC1	8.3	.	-1.7	-8.8	-2.7	-2.1
CCCn1c(SCC(=O)NC2CCC(C)CC2)n[nH]c1=O (centres undefined)	1.4	-7.7	-3.4	-1.0	1.6	.
O=c1[nH]c2ccc(Br)cc2c(=O)o1	-3.9	.	.	.	.	.
CCCNC(=O)c1cc(-c2ccc3c(c2)OCO3)on1	8.0	40.3	-4.8	-8.5	-3.1	.
COc1ccc(NS(=O)(=O)c2cccc(C(=O)N/N=C(\C)c3cccnc3)c2)cc1	0.1	.	3.3	-4.9	-0.3	.
COCCn1c(C)cc(C(=O)COC(=O)c2cccc(O)c2)c1C	-1.9	7.4	-4.6	-3.2	-2.4	.
CCCCNC(=O)/C(C#N)=C/c1ccc(C(=O)OC)cc1	7.4	3.9	-3.2	-0.2	0.6	21.4
O=C(O)CN1C(=O)C(=O)N(Cc2ccccc2F)C1=O	-1.3	13.1	0.8	-9.4	-2.9	.
NC(=O)C1CCN(C(=O)CSc2ncccn2)CC1	-1.3	1.4	1.3	-3.6	-2.4	.
CC(C)Oc1ccc(C(CC(=O)O)Cc2ccccc2)cc1 (centres undefined)	-2.7	6.3	4.0	-5.9	-2.5	.
Cc1ccc(NC(=O)C(C)OC(=O)/C=C/c2ccccc2)cc1S(=O)(=O)N1CCOCC1 (centres undefined)	-4.0	-9.0	3.3	-3.9	0.4	.
CCOc1c(OC)cccc1C1CC(=O)Nc2cc(OC)c(OC)cc21 (centres undefined)	2.0	-13.9	-0.8	-8.8	-1.7	0.0
CCOC(=O)c1[nH]c2ccccc2c1NC(C)=O	0.8	67.6*	4.5	2.8	8.4	-3.9
Cc1ccc(-c2ccc3c(c2)O[C@H](CN(C)Cc2cncnc2)[C@@H](C)CN([C@H](C)CO)S3(=O)=O)cc1	18.2	.	.	.	.	.
SMILES	CendR NRP1 mod	VLA-4 inh	MIN6 prolif	A3G deaminase	APOBEC3A inh	VLA-4 allo CP
C[C@H](NC(=O)c1cc2c(cn1)[nH]c1ccccc12)C(=O)O	-2.6	-6.5	-4.5	37.2	2.4	.
COc1ccccc1N1CCN(C2CCCN(C(=O)CCN3CCCCO3)C2)CC1 (centres undefined)	5.6	-7.1	6.3	1.0	0.4	.
CCNC(=O)NC(=O)CSc1ccc(S(=O)(=O)N2CCCCC2)cn1	2.5	-25.9	0.6	4.6	4.4	.
Cc1cccc(NC(=O)NCCN2CCN(c3ccccc3)CC2)c1C	4.2	5.4	-0.2	-6.6	-2.2	.
CCOC(=O)N1CCN(C(=O)CN(C)S(=O)(=O)c2ccc3c(c2)C(C)(C)C(=O)N3C)CC1	8.2	-10.6	-2.9	1.3	2.5	-0.9
CC(C)c1nnc(NC(=O)CCS(=O)(=O)c2ccccc2)s1	21.3	8.5	-3.2	-7.0	-2.6	.
O=C(Cc1cccc(NC(=O)C2CCCN(C(=O)C3CCC3)C2)c1)Nc1ccc(C(=O)N2CCCCC2)cc1 (centres undefined)	-2.6	.	.	.	.	.
CCCOc1ccc(-c2cc(C(=O)NCC3CCCO3)c3ccccc3n2)cc1 (centres undefined)	3.1	43.5	-1.5	0.7	1.6	-5.3
COc1cc(OC)cc(-c2c(-c3ccsc3)c3cc(Br)ccc3n2C)c1	-2.6	4.1	-6.0	-14.9	-4.0	.
O=C(O)CCc1nc(-c2ccccc2)c(-c2ccccc2)o1	.	51.0*	-4.0	-6.8	-2.4	-0.6
COc1cc(-c2noc(C)c2C#CC2(N)CCCCC2)cc(OC)c1OC	6.4	5.6	-3.5	-8.4	-1.0	.
COc1ccccc1OCCC(=O)OCC(=O)NCc1ccc(F)cc1	10.0	18.4	-1.0	-7.5	-0.3	.
CCC(CO)NCCNC(CC)CO (centres undefined)	1.1	50.2*	3.5	-10.9	-3.0	2.6
Cc1c(C)c2ccc(OCC(=O)N(C)C3CCS(=O)(=O)C3)c(C)c2oc1=O (centres undefined)	-3.2	-13.6	-2.1	5.1	0.3	.
COc1cccc(CN(Cc2ccco2)C(c2ccc(F)cc2)c2nnnn2C(C)(C)C)c1 (centres undefined)	-2.5	0.8	-5.3	5.2	4.7	.
CCC(=O)c1cn(CC(=O)Nc2cccc(OC)c2)c2ccccc12	-3.8	10.6	-0.9	-6.5	-9.7	5.7
CCOC(=O)c1c(C)nc2sc3c(=O)n(-c4ccc(C)cc4)cnc3c2c1-c1ccc(OC)cc1	3.1	93.7*	0.6	3.7	4.9	10.9
CC(C)Oc1ccc(CN2CCC(n3nccc3NC(=O)CCc3ccccc3)CC2)cc1	-12.8	15.7	-3.6	-6.2	6.0	.
CCN(CC1CCCO1)C(=O)c1cc(COc2cc(C)c(Cl)c(C)c2)on1 (centres undefined)	-14.9	.	-2.6	-1.4	3.2	.
CCC(C)NC(=O)c1ccccc1NC(=O)COc1ccc(OC)cc1 (centres undefined)	-9.3	.	0.7	-2.3	2.2	6.4
COc1cccc(-c2sc3ccccc3c2-c2ccc(OCCN(C)C)cc2)c1	8.7	72.1*	-6.1	-6.3	-4.7	44.2*
COc1ccc(C2c3ccc4ccccc4c3Oc3ncn(CCCN(C)C)c(=N)c32)cc1 (centres undefined)	-2.0	44.7	-4.9	-4.0	4.9	27.4
